# In PubChem BioAssay (EPA / NIEHS):
# Inconclusive results are not listed. A structure can be active in one record and inactive in another. Activity calls are given as the source filed them. The calls were made as follows, unless noted: active = hit-call score of the fitted dose curve at least 0.9, where 1 is the maximum; inconclusive = response in the unintended direction; inactive = score below 0.9.
# Key:
# [1] = target: mouse Estrogen Receptor alpha (Era), Esr1 (gene 13982) (UniProt P19785); assay: NVS_NR_mERa: NovaScreen (NVS) Nuclear Receptor Binding Assay for mouse Estrogen Receptor alpha (Era) (AID 2283378);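 also: hit means loss of bound radioligand signal relative to DMSO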
# How it was run: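 Filter scintillation counts of bound radioligand, measured 18 h post-dose, gave the readout; decreased signal relative to DMSO controls indicated displacement from mouse Era. Primary screen ran in duplicate at 25 uM; active chemicals were retested across concentrations.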
# [2] = target: Estrogen receptor beta (Homo sapiens) (UniProt Q92731); assay: OT_ER_ERbERb_1440: Odyssey Thera (OT) 24-hour HEK293T Protein-Complementation Assay for Estrogen Receptor-beta/-beta Homodimer (AID 2283380);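 also: fluorescence gain from ER beta LBD homodimer complementation read by laser scanning cytometry; scored as signal increase over DMSO baseline for both agonists and antagonists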
# How it was run: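 HEK293T cells stably expressing human ER-beta LBD (aa 310-547) PCA homodimer pair, dosed 24 h; formaldehyde-fixed, Draq5-stained. Readout: increase in nuclear (agonist) or nuclear plus cytoplasmic (antagonist) fluorescence intensity versus DMSO, gain-of-signal fitting.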
# [3] = target: Estrogen receptor (Homo sapiens) (UniProt P03372); assay: OT_ERa_GFPERaERE_0480: Odyssey Thera (OT) 8-hour HeLa Transcription Induction Assay for Estrogen Receptor (AID 2283381; active = hit-call score of the fitted dose curve at least 0.9, where 1 is the maximum; inactive = score below 0.9)
# How it was run: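 An 8 h HeLa transcription-induction format with a GFP reporter under ERE control, read by fluorescence microscopy; single endpoint fitted positively with DMSO as baseline.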
# [4] = target: Estrogen receptor (Homo sapiens) (UniProt P03372); assay: OT_ERa_GFPERaERE_0120: Odyssey Thera (OT) 2-hour HeLa Transcription Induction Assay for Estrogen Receptor (AID 2283382)
# How it was run: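 Two-hour compound treatment of HeLa cells preceded microscopy imaging of an inducible fluorescent reporter. Image-based quantification gave one endpoint, analysed for signal increase relative to DMSO controls.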
# [5] = target: Retinoic acid receptor RXR-alpha (Homo sapiens) (UniProt P19793); assay: OT_NURR1_NURR1RXRa_1440: Odyssey Thera (OT) 24-hour HEK293T Protein Complementation Assay for Nurr1/retinoid X receptor (RXR) (AID 2283386)
# How it was run: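 Cell-based binding reporter: HEK293T cells, 24 h exposure, fluorescence-detected fragment complementation, DMSO as baseline.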
# [6] = target: Peroxisome proliferator-activated receptor gamma (Homo sapiens) (UniProt P37231); assay: OT_PPARg_PPARgSRC1_0480: Odyssey Thera (OT) 8-hour Protein-Complementation Assay for Peroxisome Proliferator-activated Receptor Gamma / SRC-1 Co-activator (AID 2283387);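 also: nuclear to cytoplasmic split Venus YFP fluorescence ratio reporting PPARg SRC-1 interaction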
# How it was run: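 Split-YFP (IFP1/IFP2) PPARg/SRC-1 reporter, HEK293T, 37 °C, 5% CO2; 8 h compound; formaldehyde fix + Draq5; high-content imaging, N/C ratio, ≥350 cells/image, positive direction vs DMSO.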
# [7] = target: Peroxisome proliferator-activated receptor gamma (Homo sapiens) (UniProt P37231); assay: OT_PPARg_PPARgSRC1_1440: Odyssey Thera (OT) 24-hour Protein-Complementation Assay for Peroxisome Proliferator-activated Receptor Gamma/ SRC-1 Co-activator (AID 2283388);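 also: nuclear to cytoplasmic ratio of reconstituted Venus YFP fluorescence in fixed imaged cells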
# How it was run: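 Readout: nuclear-to-cytoplasmic 488 nm fluorescence ratio, ≥350 cells per image, 8 images per well, after 24 h compound exposure of HEK293T expressing PPARg/SRC-1 split-YFP fusions. Activity fitted in positive direction against DMSO.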
# [8] = target: human Norepinephrine Transporter (NET), SLC6A2 (gene 6530) (UniProt P23975); assay: NVS_TR_hNET: NovaScreen (NVS) Transporter Assay for human Norepinephrine Transporter (NET) (AID 2283377);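 also: cell-free membrane protein extracted from CHO cells expressing human NET; displacement of radioligand from human NET seen as loss of scintillation signal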
# How it was run: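 In this cell-free binding screen, chemicals at 25 uM (duplicate) compete with a radioligand for CHO-derived human NET over 1 hour, with filter-based radiodetection.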
# [9] = target: Agonist Androgen Response Element (ARE), AR (gene 367) (UniProt P10275); assay: OT_AR_ARELUC_AG_1440: Odyssey Thera (OT) 24-hour CHO-K1 Luciferase Assay for Agonist Androgen Response Element (ARE) (AID 2283379)
# How it was run: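 Luminescence increase above DMSO, read after a 24 h compound treatment of CHO-K1 cells expressing an androgen response element luciferase reporter, gives the single primary endpoint; concentration-response fitting used the positive direction.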
# [10] = target: Bile acid receptor (Homo sapiens) (UniProt Q96RI1); assay: OT_FXR_FXRSRC1_0480: Odyssey Thera (OT) 8-hour HEK293T Protein-Complementation Assay for Farnesoid X receptor/SRC-1 Co-activator (AID 2283383)
# How it was run: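 Readings were taken 8 h after dosing HEK293T cells in a split-reporter complementation format pairing FXR with SRC-1. Increased fluorescence relative to DMSO-treated wells defined activity.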
# [11] = target: Retinoic acid receptor RXR-alpha (Homo sapiens) (UniProt P19793); assay: OT_NURR1_NURR1RXRa_0480: Odyssey Thera (OT) 8-hour HEK293T Protein Complementation Assay for Nurr1/retinoid X receptor (RXR) (AID 2283385)
# How it was run: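 Gain in fluorescent complementation signal over DMSO, measured 8 hours after chemical dosing of human kidney HEK293T cells, indicated enhanced Nurr1–RXRα association.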
# [12] = target: human Dopamine Transporter (DAT), SLC6A3 (gene 6531) (UniProt Q01959); assay: NVS_TR_hDAT: NovaScreen (NVS) Transporter Assay for human Dopamine Transporter (DAT) (AID 2283374);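 also: activity means loss of bound radioligand signal relative to DMSO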
# How it was run: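 Extracted human SLC6A3 protein incubated 1 h with radioligand and test chemical; bound fraction separated on filters and counted. Single 25 uM duplicate screen preceded concentration-response follow-up; positive and negative controls on every plate.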
# [13] = target: Bile acid receptor (Homo sapiens) (UniProt Q96RI1); assay: OT_FXR_FXRSRC1_1440: Odyssey Thera (OT) 24-hour HEK293T Protein-Complementation Assay for Farnesoid X receptor/SRC-1 Co-activator (AID 2283384)
# How it was run: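 Single endpoint, analysed for increased fluorescence against DMSO controls. HEK293T cells carrying FXR and SRC-1 linked to complementary reporter halves were exposed to chemicals for 24 h before reading.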
# [14] = CEETOX_H295R_11DCORT: CeeTox H295R High-throughput Steroidogenesis Assay for 11-Deoxycortisol (11DCORT) (AID 2283432; active = hit-call score of the fitted dose curve at least 0.9, where 1 is the maximum; inactive = score below 0.9); settings: actives raise or lower the signal
# How it was run: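 Steroidogenesis in human H295R cells: 48 h chemical exposure after forskolin priming, 11-deoxycortisol measured by LC-MS/MS.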
# [15] = CEETOX_H295R_OHPREG: CeeTox H295R High-throughput Steroidogenesis Assay for OH-Pregnenolone (OHPREG) (AID 2283434; active = hit-call score of the fitted dose curve at least 0.9, where 1 is the maximum; inactive = score below 0.9); settings: actives raise or lower the signal
# How it was run: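 Readout: HPLC-MS/MS of 17alpha-hydroxypregnenolone in medium after 48 h chemical exposure of H295R cells pretreated with forskolin. Values fitted bidirectionally relative to DMSO; chemicals reducing viability to 20–70% were retested after 10-fold dilution.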
# [16] = CEETOX_H295R_CORTIC: CeeTox H295R High-throughput Steroidogenesis Assay for Corticosterone (CORTIC) (AID 2283437; active = hit-call score of the fitted dose curve at least 0.9, where 1 is the maximum; inactive = score below 0.9;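 also: corticosterone secreted into medium quantified by mass spectrometry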); settings: actives raise or lower the signal
# How it was run: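 Steps: seed H295R, adhere overnight; 10 uM forskolin 48 h; replace with chemical (0.1% DMSO) 48 h; extract medium with MTBE; quantify corticosterone by HPLC-MS/MS; score bidirectionally vs DMSO.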
# [17] = CEETOX_H295R_CORTISOL: CeeTox H295R High-throughput Steroidogenesis Assay for Cortisol (AID 2283438; active = hit-call score of the fitted dose curve at least 0.9, where 1 is the maximum; inactive = score below 0.9;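 also: cortisol secreted into medium quantified by LC-MS/MS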); settings: actives raise or lower the signal
# How it was run: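 Steroidogenesis in H295R, per modified OECD 456: 48 h forskolin (10 uM), then 48 h exposure, 0.1% DMSO. Cortisol by extraction and tandem MS; viability by MTT (570/650 nm); cytotoxic chemicals diluted and re-tested.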
# [18] = CEETOX_H295R_DOC: CeeTox H295R High-throughput Steroidogenesis Assay for DOC (AID 2283439; active = hit-call score of the fitted dose curve at least 0.9, where 1 is the maximum; inactive = score below 0.9); settings: actives raise or lower the signal
# How it was run: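 H295R, fsk 10 uM ×48 h pre, cmpd ×48 h (0.1% DMSO). Media → MTBE extr. → LC-MS/MS, DOC. Bidirectional fit vs DMSO; MTT viability same wells, re-test diluted if <70%.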
# [19] = target: rat Serotonin Transporter (SERT), Slc6a4 (gene 25553) (UniProt P31652); assay: NVS_TR_rSERT: NovaScreen (NVS) Transporter Assay for rat Serotonin Transporter (SERT) (AID 2283375)
# How it was run: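 Radioligand displacement, filter scintillation readout; rat forebrain membrane prep, 1 h post-dose. Single-conc 25 uM duplicate screen, then concentration-response on actives. Loss of signal vs DMSO baseline.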
# Estrogen receptor beta (Homo sapiens), sequence (Q92731 whole entry, looked up, the tested form may be a part): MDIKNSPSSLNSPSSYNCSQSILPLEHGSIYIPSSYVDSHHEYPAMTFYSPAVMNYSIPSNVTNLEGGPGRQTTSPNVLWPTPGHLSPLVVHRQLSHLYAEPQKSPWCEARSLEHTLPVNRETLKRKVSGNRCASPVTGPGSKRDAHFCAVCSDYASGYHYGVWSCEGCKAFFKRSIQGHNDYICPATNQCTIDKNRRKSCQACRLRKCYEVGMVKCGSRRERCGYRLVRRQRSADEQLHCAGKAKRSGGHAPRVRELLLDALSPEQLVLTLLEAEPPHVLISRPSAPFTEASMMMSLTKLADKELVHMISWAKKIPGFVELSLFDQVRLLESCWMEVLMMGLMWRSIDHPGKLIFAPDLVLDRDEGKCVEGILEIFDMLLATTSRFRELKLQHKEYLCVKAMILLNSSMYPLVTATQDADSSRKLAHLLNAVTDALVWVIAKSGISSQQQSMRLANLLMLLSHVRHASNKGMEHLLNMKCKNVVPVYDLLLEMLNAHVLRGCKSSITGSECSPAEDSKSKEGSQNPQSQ
# Estrogen receptor (Homo sapiens), sequence (P03372 whole entry, looked up): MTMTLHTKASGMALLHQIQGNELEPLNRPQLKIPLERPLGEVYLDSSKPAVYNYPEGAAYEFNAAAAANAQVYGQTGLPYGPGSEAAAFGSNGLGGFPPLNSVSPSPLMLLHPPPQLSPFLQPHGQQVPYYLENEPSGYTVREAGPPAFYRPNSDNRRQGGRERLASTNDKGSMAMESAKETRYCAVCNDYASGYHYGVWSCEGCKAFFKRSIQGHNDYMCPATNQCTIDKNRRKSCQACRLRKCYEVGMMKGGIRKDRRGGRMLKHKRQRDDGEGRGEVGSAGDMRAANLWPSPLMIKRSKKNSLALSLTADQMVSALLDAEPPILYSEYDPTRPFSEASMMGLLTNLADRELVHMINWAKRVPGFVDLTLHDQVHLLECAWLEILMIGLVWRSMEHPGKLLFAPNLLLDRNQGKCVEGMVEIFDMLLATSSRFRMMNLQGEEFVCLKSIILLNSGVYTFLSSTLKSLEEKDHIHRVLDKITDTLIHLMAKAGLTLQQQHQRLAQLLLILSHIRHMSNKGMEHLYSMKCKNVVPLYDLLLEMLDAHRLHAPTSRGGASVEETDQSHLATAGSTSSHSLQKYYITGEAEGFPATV
# Bile acid receptor (Homo sapiens), sequence (Q96RI1 whole entry, looked up): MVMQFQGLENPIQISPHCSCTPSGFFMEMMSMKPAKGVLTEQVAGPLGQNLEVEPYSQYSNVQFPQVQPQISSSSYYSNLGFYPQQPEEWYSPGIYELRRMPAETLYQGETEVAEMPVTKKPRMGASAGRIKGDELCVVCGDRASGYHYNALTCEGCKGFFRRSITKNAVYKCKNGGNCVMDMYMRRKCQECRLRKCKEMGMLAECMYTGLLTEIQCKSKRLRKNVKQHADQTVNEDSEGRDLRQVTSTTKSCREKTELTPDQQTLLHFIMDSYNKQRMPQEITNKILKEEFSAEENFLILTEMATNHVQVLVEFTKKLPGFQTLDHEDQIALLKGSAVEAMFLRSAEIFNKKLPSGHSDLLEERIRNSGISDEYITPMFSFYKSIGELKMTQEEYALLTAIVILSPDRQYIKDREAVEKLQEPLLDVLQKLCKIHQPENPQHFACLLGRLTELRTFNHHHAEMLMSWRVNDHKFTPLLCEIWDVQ
# Peroxisome proliferator-activated receptor gamma (Homo sapiens), sequence (P37231 whole entry, looked up, the tested form may be a part): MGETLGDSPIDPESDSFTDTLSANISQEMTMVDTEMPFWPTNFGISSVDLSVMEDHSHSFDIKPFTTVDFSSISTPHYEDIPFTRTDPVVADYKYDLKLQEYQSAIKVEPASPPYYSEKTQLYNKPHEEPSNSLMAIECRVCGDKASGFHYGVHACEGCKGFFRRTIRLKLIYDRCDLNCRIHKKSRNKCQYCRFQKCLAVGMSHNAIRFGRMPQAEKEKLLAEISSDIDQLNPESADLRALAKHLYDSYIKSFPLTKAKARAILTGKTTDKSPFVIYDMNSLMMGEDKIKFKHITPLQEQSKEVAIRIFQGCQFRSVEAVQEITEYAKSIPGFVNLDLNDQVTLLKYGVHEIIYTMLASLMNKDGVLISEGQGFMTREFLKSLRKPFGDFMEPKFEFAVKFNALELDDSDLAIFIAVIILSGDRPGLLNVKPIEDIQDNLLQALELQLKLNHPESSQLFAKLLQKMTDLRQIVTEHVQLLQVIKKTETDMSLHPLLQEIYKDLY
# mouse Estrogen Receptor alpha (Era), Esr1 (gene 13982), sequence (P19785 whole entry, looked up): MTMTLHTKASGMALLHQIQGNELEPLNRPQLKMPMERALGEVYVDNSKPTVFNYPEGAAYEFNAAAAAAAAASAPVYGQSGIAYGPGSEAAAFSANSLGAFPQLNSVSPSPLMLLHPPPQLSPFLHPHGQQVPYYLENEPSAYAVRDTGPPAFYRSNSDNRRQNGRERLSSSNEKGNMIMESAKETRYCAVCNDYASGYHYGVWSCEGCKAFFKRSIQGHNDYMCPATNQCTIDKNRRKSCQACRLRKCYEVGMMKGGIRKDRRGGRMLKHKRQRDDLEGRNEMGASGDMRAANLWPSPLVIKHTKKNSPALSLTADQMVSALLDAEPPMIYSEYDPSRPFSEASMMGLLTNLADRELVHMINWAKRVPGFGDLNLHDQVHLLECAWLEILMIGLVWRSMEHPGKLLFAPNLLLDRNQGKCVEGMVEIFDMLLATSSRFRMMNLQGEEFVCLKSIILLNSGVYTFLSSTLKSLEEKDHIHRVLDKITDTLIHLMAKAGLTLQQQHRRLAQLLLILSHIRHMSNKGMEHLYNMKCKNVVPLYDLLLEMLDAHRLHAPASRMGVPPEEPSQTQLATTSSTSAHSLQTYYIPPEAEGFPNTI
# Retinoic acid receptor RXR-alpha (Homo sapiens), sequence (P19793 whole entry, looked up, the tested form may be a part): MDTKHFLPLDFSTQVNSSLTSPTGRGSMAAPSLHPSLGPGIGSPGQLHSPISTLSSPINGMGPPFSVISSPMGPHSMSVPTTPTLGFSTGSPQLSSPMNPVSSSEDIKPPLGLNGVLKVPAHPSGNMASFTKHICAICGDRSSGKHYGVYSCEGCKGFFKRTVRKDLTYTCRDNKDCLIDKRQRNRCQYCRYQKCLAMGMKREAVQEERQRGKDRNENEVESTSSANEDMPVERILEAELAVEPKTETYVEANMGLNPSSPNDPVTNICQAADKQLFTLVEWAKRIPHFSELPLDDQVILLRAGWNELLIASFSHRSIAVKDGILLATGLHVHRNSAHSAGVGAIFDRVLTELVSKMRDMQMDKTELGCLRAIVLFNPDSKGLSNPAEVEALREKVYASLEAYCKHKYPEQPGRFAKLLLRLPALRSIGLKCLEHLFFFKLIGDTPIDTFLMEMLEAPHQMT
# human Dopamine Transporter (DAT), SLC6A3 (gene 6531), sequence (Q01959 whole entry, looked up): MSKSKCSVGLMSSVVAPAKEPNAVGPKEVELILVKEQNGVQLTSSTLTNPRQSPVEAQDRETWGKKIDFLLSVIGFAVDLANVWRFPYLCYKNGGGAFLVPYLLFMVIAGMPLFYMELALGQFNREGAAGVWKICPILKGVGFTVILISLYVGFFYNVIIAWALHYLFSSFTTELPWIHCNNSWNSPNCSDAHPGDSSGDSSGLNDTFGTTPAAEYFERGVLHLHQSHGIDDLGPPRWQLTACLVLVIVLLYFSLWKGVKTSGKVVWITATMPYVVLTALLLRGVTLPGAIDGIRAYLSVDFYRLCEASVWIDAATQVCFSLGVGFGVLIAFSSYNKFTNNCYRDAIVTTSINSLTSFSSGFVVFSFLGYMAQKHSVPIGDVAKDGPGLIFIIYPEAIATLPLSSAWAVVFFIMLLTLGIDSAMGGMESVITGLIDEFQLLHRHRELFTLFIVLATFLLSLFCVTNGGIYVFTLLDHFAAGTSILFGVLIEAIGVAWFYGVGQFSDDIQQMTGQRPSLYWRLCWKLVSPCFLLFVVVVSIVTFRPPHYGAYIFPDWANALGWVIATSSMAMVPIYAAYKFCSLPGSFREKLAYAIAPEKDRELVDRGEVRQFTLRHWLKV
# rat Serotonin Transporter (SERT), Slc6a4 (gene 25553), sequence (P31652 whole entry, looked up): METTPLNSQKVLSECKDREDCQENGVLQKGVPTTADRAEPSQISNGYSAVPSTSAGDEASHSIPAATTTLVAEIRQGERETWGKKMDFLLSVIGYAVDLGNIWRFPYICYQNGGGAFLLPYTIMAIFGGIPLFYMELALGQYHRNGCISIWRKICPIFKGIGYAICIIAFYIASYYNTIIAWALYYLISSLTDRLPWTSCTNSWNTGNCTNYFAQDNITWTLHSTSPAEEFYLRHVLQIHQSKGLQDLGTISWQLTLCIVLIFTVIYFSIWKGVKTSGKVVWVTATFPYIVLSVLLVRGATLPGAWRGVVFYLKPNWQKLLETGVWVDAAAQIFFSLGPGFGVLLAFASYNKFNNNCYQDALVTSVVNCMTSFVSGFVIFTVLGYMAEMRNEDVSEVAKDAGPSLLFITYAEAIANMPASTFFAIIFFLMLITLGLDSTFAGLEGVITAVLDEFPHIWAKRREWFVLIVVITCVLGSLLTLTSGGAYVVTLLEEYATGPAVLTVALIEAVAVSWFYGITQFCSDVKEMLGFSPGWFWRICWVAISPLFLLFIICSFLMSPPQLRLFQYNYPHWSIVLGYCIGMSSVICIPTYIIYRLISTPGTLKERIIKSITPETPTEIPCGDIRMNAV
structure (smiles),measurement,setting,value
NC(=O)N1c2ccccc2C=Cc2ccccc21,outcome,[1],inactive
same,outcome,[2],inactive
same,outcome,[3],inactive
same,outcome,[4],inactive
same,outcome,[5],inactive
same,outcome,[6],inactive
same,outcome,[7],inactive
CCCCCCCCCCCCCCCCOS(=O)(=O)O,AC50,[8],19.6 µM (active)
same,AC50,[1],7.04 µM (active)
same,outcome,[9],inactive
same,outcome,[2],inactive
same,outcome,[3],inactive
same,outcome,[4],inactive
same,outcome,[10],inactive
same,outcome,[11],inactive
same,outcome,[5],inactive
same,outcome,[6],inactive
same,outcome,[7],inactive
CC(C)c1nnc2ccc(-c3ocnc3-c3cc(F)ccc3F)cn12,outcome,[12],inactive
same,outcome,[2],inactive
same,outcome,[3],inactive
same,outcome,[4],inactive
same,outcome,[10],inactive
same,outcome,[13],inactive
same,outcome,[11],inactive
same,outcome,[5],inactive
same,outcome,[6],inactive
same,outcome,[7],inactive
same,outcome,[14],inactive
same,outcome,[15],inactive
same,outcome,[16],inactive
same,outcome,[17],inactive
same,outcome,[18],inactive
O=S(=O)(O)c1ccc(N=Nc2c(O)ccc3cc(S(=O)(=O)O)ccc23)cc1,outcome,[19],inactive
same,outcome,[3],inactive
same,outcome,[4],inactive
same,outcome,[13],inactive
same,outcome,[11],inactive
same,outcome,[5],inactive
O=C(NO)C1(NS(=O)(=O)c2ccc(Oc3ccc(F)cc3)cc2)CCOCC1,AC50,[12],8.77 µM (active)
same,outcome,[2],inactive
same,outcome,[3],inactive
same,outcome,[4],inactive
same,outcome,[11],inactive
same,outcome,[6],inactive
same,outcome,[7],inactive
CC(C)C(=O)Nc1ccc([N+](=O)[O-])c(C(F)(F)F)c1,outcome,[1],inactive
same,outcome,[2],inactive
same,outcome,[3],inactive
same,outcome,[4],inactive
same,outcome,[10],inactive
same,outcome,[11],inactive
same,outcome,[6],inactive
same,outcome,[7],inactive
CCCOc1ccc(S(=O)(=O)N2CCN(CC)CC2)cc1-c1nc2c(CC)n(Cc3ccccn3)nc2c(=O)[nH]1,AC50,[12],25 µM (active)
same,outcome,[19],inactive
same,outcome,[2],inactive
same,outcome,[3],inactive
same,outcome,[4],inactive
same,outcome,[10],inactive
same,outcome,[13],inactive
same,outcome,[11],inactive
same,outcome,[6],inactive
same,outcome,[7],inactive
same,outcome,[14],inactive
same,outcome,[15],inactive
same,outcome,[16],inactive
same,outcome,[17],inactive
same,outcome,[18],inactive
CCc1ccc(O)c(C(C)(C)C)c1,outcome,[1],inactive
same,outcome,[2],inactive
same,outcome,[3],inactive
same,outcome,[4],inactive
same,outcome,[6],inactive
same,outcome,[7],inactive
COS(C)(=O)=O,outcome,[1],inactive
same,outcome,[3],inactive
same,outcome,[11],inactive
same,outcome,[5],inactive
same,outcome,[6],inactive
same,outcome,[7],inactive
Cc1nccn1-c1ccc(Sc2cccc(C3(C(N)=O)CCOCC3)c2)cc1,AC50,[12],6.99 µM (active)
same,AC50,[2],31.9 µM (active)
same,AC50,[3],17.4 µM (active)
same,outcome,[4],inactive
same,AC50,[10],4.07 µM (active)
same,AC50,[13],9.64 µM (active)
same,outcome,[11],inactive
same,AC50,[5],50 µM (active)
same,outcome,[5],inactive
same,outcome,[6],inactive
same,outcome,[7],inactive
